Among the data in PubChem BioAssay (EPA / NIEHS) are AC50 and outcome values, retold here.

Structures are written as SMILES. Values joined by “and” are separate entries in the source; they are usually repeats but may differ in a detail not shown here. Equal values may be shown once. Records with an inconclusive call do not appear. A structure can be active in one record and inactive in another. Active and inactive are the calls of the source. The calls were made as follows, unless noted: active = hit-call score of the fitted dose curve at least 0.9, where 1 is the maximum; inactive = score below 0.9.

What is called AC50 is the midpoint of the concentration-response curve, whichever way the signal moves.

Test [1] has as its target human Retinoid X Receptor beta (RXRb), RXRB (gene 6257) (UniProt P28702). Put plainly: ATG_RXRb_TRANS: Attagene TRANS-FACTORIAL HepG2 Assay for human Retinoid X Receptor beta (RXRb) (AID 2283013; active = hit-call score of the fitted dose curve at least 0.9, where 1 is the maximum). A digest of the protocol:
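After a 24 h incubation with test chemical, transfected HepG2 cells carrying NR-Gal4 fusions and GAL4-UAS reporter transcription units yield RNA whose reporter cDNA is FAM-labelled, HpaI-cut and sized by capillary electrophoresis; increases over DMSO are scored.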

Test [2] has as its target human Thyroid Receptor alpha (THRa1), THRA (gene 7067) (UniProt P10827). As to the kind of experiment: ATG_THRa1_TRANS: Attagene TRANS-FACTORIAL HepG2 Assay for human Thyroid Receptor alpha (THRa1) (AID 2283014; active = hit-call score of the fitted dose curve at least 0.9, where 1 is the maximum). A digest of the protocol: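 HepG2 cells transiently transfected with chimeric NR-Gal4 and GAL4-UAS reporter units, dosed 24 h. Reporter mRNA quantified by RT-PCR, fluorescent labeling, HpaI digestion and capillary electrophoresis; gain-of-signal fit versus DMSO.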

Read-out in test [3]: E-selectin (Homo sapiens) (UniProt P16581)
As to the kind of experiment: BSK_3C_Eselectin: BioMAP Diversity Plus: 3C Assay for Eselectin Biomarker Activity (AID 2283015).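 As to outcome: cell surface E-selectin protein quantified by ELISA 24 h after dosing.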 Conditions: primary human endothelial cells (HUVEC); actives raise or lower the signal. A digest of the protocol: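 Primary human umbilical vein endothelial cells (3C system), read 24 h after compound addition; E-selectin measured by ELISA. Bidirectional curve fitting against DMSO baseline; cytotoxicity by parallel SRB total-protein staining.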

Read-out in test [4]: Interleukin-1 alpha (IL1a), IL1A (gene 3552)
As to the kind of experiment: BSK_BE3C_IL1a: BioMAP Diversity Plus: BE3C Assay for Interleukin-1 alpha (IL1a) Biomarker Activity (AID 2283016). Conditions: primary human bronchial epithelial cells; actives raise or lower the signal. The essentials:
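Measured in human lung primary bronchial epithelial cells: IL-1a by ELISA at 24 h after dosing, with bidirectional fitting against DMSO.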

Read-out in test [5]: Monocyte Chemoattractant Protein-1 (MCP1), CCL2 (gene 6347)
Put plainly: BSK_3C_MCP1: BioMAP Diversity Plus: 3C Assay for Monocyte Chemoattractant Protein-1 (MCP1) Biomarker Activity (AID 2283017). Conditions: primary human endothelial cells (HUVEC); actives raise or lower the signal. A digest of the protocol:
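Human umbilical vein endothelial cells (3C system) exposed to chemicals for 24 h; MCP-1 quantified by ELISA against the DMSO baseline with bidirectional fitting, and parallel SRB staining used to assess cytotoxicity.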

Read-out in test [6]: Monocyte Chemoattractant Protein-1 (MCP1), CCL2 (gene 6347)
Put plainly: BSK_4H_MCP1: BioMAP Diversity Plus: 4H Assay for Monocyte Chemoattractant Protein-1 (MCP1) Biomarker Activity (AID 2283018). Conditions: primary human endothelial cells (HUVEC); actives raise or lower the signal. A digest of the protocol: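 Primary human umbilical vein endothelium is exposed to chemical for 24 h before MCP-1 is assayed by ELISA. Concentration-response fitted bidirectionally relative to DMSO.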

Read-out in test [7]: Human Leukocyte Antigen - DR isotype (HLADR), HLA-DRA (gene 3122)
Put plainly: BSK_3C_HLADR: BioMAP Diversity Plus: 3C Assay for Human Leukocyte Antigen - DR isotype (HLADR) Biomarker Activity (AID 2283019). Conditions: primary human endothelial cells (HUVEC); actives raise or lower the signal. The essentials: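 HUVEC monoculture, HLA-DR measured by ELISA 24 h after chemical dosing. Fitted bidirectionally against DMSO baseline; parallel SRB staining assessed cytotoxicity, with 3C proliferation read by SRB at 48 h.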

Read-out in test [8]: Interleukin-8 (IL8), CXCL8 (gene 3576)
Put plainly: BSK_3C_IL8: BioMAP Diversity Plus: 3C Assay for Interleukin-8 (IL8) Biomarker Activity (AID 2283020). Conditions: primary human endothelial cells (HUVEC); actives raise or lower the signal. A digest of the protocol:
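Using DMSO-treated wells as the baseline, bidirectional curve fitting was applied to ELISA-measured IL-8 from human umbilical vein endothelial cultures sampled 24 h after compound addition.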

Read-out in test [9]: Monokine induced gamma interferon (MIG), CXCL9 (gene 4283)
As to the kind of experiment: BSK_3C_MIG: BioMAP Diversity Plus: 3C Assay for Monokine induced gamma interferon (MIG) Biomarker Activity (AID 2283021).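 As to AC50: MIG protein level measured by immunoassay in the treated endothelial cultures.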 Conditions: primary human endothelial cells (HUVEC); actives raise or lower the signal. A digest of the protocol: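 ELISA-measured MIG in dosed HUVEC 3C cultures at 24 h, analysed by bidirectional fitting with DMSO defining baseline activity.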

The target in test [10] is human Vitamin D Receptor (VDR), VDR (gene 7421) (UniProt P11473). Put plainly: ATG_VDR_TRANS: Attagene TRANS-FACTORIAL HepG2 Assay for human Vitamin D Receptor (VDR) (AID 2283022; active = hit-call score of the fitted dose curve at least 0.9, where 1 is the maximum). A digest of the protocol:
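HepG2 cells were transiently transfected with GAL4-UAS reporter units and a chimeric VDR-Gal4 construct, then dosed for 24 hours. Reporter mRNA was quantified by RT-PCR, fluorescent labeling, HpaI digestion and capillary electrophoresis; gain of signal analysed vs DMSO.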

A short description of test [11]: BSK_3C_SRB: Viability Assessment in the BioMAP Diversity Plus: 3C Assay (AID 2283023).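 Also: fitted both ways against DMSO so a hit may be signal rise or drop.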 Conditions: primary human endothelial cells (HUVEC). The essentials: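 Human umbilical vein endothelial cells in the 3C system, treated 24 h. Total protein measured by 0.1% sulforhodamine B staining after 10% TCA fixation, read at 560 nm; bidirectional fit versus DMSO.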
Read-out in test [12]: Matrix Metallopeptidase 1 (MMP1), MMP1 (gene 4312)
Put plainly: BSK_BE3C_MMP1: BioMAP Diversity Plus: BE3C Assay for Matrix Metallopeptidase 1 (MMP1) Biomarker Activity (AID 2283024). Conditions: primary human bronchial epithelial cells; actives raise or lower the signal. A digest of the protocol:
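In this multiplexed primary-cell system, human bronchial epithelium received chemicals for 24 h before an ELISA for MMP1. Values reflect bidirectional fits normalised to the DMSO baseline.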

Test [13] in a line: BSK_3C_Vis: BioMAP Diversity Plus: 3C Assay for Morphology Visualization (AID 2283025).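 Also: fitted both ways so gain or loss versus DMSO counts.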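 As to AC50: light microscopy image of cell morphology used as background control.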 Conditions: primary human endothelial cells (HUVEC). The essentials:
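Light-microscopy morphology readout, 24 h exposure, human primary umbilical vein endothelium; analysed relative to DMSO with bidirectional fitting.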

Read-out in test [14]: Pselectin, SELP (gene 6403)
As to the kind of experiment: BSK_4H_Pselectin: BioMAP Diversity Plus: 4H Assay for Pselectin Biomarker Activity (AID 2283026). Conditions: primary human endothelial cells (HUVEC); actives raise or lower the signal. The essentials:
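Bidirectional fits against DMSO gave the endpoint. Cells: primary human umbilical vein endothelium, chemical-treated for 24 h before ELISA detection of P-selectin.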

The nature of test [15]: BSK_BE3C_SRB: Viability Assessment in the BioMAP Diversity Plus: BE3C Assay (AID 2283028). Conditions: primary human bronchial epithelial cells. A digest of the protocol:
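Human bronchial epithelial primary cells in confluent culture, 24 h after chemical dosing; total protein by 0.1% SRB staining after 10% TCA fixation, read at 560 nm. Bidirectional fitting versus DMSO baseline.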

Read-out in test [16]: Thrombomodulin, THBD (gene 7056)
Put plainly: BSK_3C_Thrombomodulin: BioMAP Diversity Plus: 3C Assay for Thrombomodulin Biomarker Activity (AID 2283029). Conditions: primary human endothelial cells (HUVEC); actives raise or lower the signal. A digest of the protocol: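 In a multiplexed primary-cell system, human umbilical vein endothelium received chemical and was assayed 24 h later for thrombomodulin by ELISA. Parallel cultures were SRB-stained (0.1% SRB after 10% TCA fixation, read at 560 nm) to flag cytotoxicity.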

Read-out in test [17]: Urokinase-type plasminogen activator receptor (uPAR), PLAUR (gene 5329)
Put plainly: BSK_4H_uPAR: BioMAP Diversity Plus: 4H Assay for Urokinase-type plasminogen activator receptor (uPAR) Biomarker Activity (AID 2283030). Conditions: primary human endothelial cells (HUVEC); actives raise or lower the signal. The essentials:
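Human umbilical vein endothelial cells in the 4H system, 24 h after chemical dosing. Cell-surface uPAR measured by ELISA, fitted in both directions versus DMSO; cytotoxicity checked by SRB total protein in parallel cultures.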

Read-out in test [18]: Vascular endothelial growth factor receptor 2 (Homo sapiens) (UniProt P35968)
As to the kind of experiment: BSK_4H_VEGFRII: BioMAP Diversity Plus: 4H Assay for Vascular endothelial growth factor receptor 2 (VEGFR2) Biomarker Activity (AID 2283031).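 As to AC50: cell-surface VEGFR2 protein level quantified by ELISA.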 Conditions: primary human endothelial cells (HUVEC); actives raise or lower the signal. The essentials: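 Primary human umbilical vein endothelial cells (4H system), 24 h exposure; cell-surface VEGFR2 measured by ELISA. Bidirectional fitting versus DMSO; cytotoxicity checked in parallel by SRB total-protein staining.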

Read-out in test [19]: Human Leukocyte Antigen - DR isotype (HLADR), HLA-DRA (gene 3122)
As to the kind of experiment: BSK_BE3C_HLADR: BioMAP Diversity Plus: BE3C Assay for Human Leukocyte Antigen - DR isotype (HLADR) Biomarker Activity (AID 2283032). Conditions: primary human bronchial epithelial cells; actives raise or lower the signal. The essentials:
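BioMAP BE3C format: human bronchial epithelium, 24 h compound treatment, ELISA detection of HLA-DR, with bidirectional analysis relative to DMSO.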

Test [20] is described as follows: BSK_4H_SRB: Viability Assessment in the BioMAP Diversity Plus: 4H Assay (AID 2283027).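 Also: cells exposed to compound for 24 h before staining.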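 As to AC50: curves fitted both ways versus DMSO so AC50 may be loss or gain.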 Conditions: primary human endothelial cells (HUVEC). The essentials:
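Cytotoxicity readout: sulforhodamine B (0.1%) staining of total protein after 10% TCA fixation, measured at 560 nm in human umbilical vein endothelium at 24 h. DMSO set the baseline; fitting was bidirectional.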

Sequence of human Vitamin D Receptor (VDR), VDR (gene 7421) (P11473 whole entry, looked up, the tested form may be a part): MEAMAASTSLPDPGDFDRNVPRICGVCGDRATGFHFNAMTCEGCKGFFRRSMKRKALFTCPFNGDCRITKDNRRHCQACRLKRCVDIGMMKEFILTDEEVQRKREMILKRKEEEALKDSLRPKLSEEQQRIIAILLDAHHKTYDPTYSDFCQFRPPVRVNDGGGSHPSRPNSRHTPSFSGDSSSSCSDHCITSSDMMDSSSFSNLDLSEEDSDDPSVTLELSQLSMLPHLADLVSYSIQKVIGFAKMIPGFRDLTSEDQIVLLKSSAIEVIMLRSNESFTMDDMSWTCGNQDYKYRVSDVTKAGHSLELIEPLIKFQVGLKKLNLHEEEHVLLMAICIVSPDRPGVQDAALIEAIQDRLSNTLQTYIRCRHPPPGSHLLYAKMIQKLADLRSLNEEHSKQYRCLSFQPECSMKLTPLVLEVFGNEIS
Sequence of human Thyroid Receptor alpha (THRa1), THRA (gene 7067) (P10827 whole entry, looked up, the tested form may be a part): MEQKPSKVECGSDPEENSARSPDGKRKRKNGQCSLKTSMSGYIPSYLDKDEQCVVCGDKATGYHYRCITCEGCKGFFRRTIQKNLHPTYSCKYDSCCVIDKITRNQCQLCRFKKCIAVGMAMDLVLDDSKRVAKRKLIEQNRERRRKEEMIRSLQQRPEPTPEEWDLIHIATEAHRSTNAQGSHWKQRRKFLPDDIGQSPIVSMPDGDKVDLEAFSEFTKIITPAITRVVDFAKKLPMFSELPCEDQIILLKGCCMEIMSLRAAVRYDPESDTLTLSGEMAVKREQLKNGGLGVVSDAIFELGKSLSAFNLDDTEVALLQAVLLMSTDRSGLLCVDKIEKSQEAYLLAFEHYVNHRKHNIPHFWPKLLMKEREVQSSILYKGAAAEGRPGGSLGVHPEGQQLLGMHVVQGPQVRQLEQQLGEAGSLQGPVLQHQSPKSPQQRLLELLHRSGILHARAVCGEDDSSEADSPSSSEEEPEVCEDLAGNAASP
Sequence of human Retinoid X Receptor beta (RXRb), RXRB (gene 6257) (P28702 whole entry, looked up, the tested form may be a part): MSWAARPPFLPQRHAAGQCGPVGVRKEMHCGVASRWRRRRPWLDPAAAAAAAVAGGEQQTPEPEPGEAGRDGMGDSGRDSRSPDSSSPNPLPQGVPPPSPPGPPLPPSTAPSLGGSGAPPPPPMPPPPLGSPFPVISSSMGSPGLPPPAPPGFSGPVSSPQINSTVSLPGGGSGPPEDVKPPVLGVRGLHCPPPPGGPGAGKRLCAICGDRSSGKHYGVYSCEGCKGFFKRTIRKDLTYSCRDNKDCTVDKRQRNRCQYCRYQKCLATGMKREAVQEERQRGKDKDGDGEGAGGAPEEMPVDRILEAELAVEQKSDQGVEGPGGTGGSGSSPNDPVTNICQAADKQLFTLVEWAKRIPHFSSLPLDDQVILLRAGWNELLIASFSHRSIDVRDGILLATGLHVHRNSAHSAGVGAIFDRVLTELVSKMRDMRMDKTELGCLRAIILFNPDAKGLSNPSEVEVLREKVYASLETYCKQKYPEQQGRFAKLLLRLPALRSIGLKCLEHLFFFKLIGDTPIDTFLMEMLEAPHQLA
Sequence of E-selectin (Homo sapiens) (P16581 whole entry, looked up): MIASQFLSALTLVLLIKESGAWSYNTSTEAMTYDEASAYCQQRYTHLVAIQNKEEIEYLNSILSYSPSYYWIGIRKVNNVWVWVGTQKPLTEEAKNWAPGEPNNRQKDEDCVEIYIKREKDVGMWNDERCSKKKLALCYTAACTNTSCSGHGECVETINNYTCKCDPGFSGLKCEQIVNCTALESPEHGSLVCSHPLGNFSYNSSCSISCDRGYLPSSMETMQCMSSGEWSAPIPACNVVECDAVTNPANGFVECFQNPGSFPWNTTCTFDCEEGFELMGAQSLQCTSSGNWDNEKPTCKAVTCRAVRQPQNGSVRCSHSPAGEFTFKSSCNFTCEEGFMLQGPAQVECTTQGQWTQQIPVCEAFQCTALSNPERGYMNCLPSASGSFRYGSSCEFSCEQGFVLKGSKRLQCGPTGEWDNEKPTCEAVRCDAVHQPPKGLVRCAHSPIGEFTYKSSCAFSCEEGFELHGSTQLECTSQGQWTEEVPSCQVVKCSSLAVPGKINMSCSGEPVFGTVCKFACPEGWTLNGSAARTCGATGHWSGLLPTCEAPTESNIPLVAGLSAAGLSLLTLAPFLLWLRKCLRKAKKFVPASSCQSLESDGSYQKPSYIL

As to `CC(C)(C)c1ccc(O)c(O)c1`, the AC50 in test [1] was 38.8 µM (active) and 44.5 µM (active) and 27.8 µM (active); in test [2] it was 34.1 µM (active); in test [3], 3.97 µM (active); in test [4], 20 µM (active); in test [6], 5.58 µM (active); in test [7], 5.3 µM (active). Also, the AC50 was 5.42 µM (active) in [11], 8.8 µM (active) in test [13] and 20 µM (active) in test [14]. For the same compound, the compound was classed as inactive in test [1], in test [2], in [5], in test [8], in test [9] and in test [10]. Moreover, the result in [12], in test [15], in test [16], in test [17], in test [18] and in test [19] was inactive.

Regarding `C/C=C/C(=O)C1=C(C)CCCC1(C)C`, the compound was classed as inactive in test [1] and in test [2].

For the compound `OCCN1CN(CCO)CN(CCO)C1`, the outcome in test [1], in test [2], in [10], in test [12], in test [15] and in [16] was inactive. Further, the AC50 in test [3] is 34.1 µM (active); in [4], 4.12 µM (active); in [5] it was 31.1 µM (active); in [6] it was 35.5 µM (active); in test [7] it was 28 µM (active); in test [8] it was 29.2 µM (active). For the same compound, the AC50 in test [9] is 36.6 µM (active); in test [11], 32.1 µM (active); in test [13], 14.9 µM (active); in test [14], 23.1 µM (active); in [20], 31.5 µM (active); in test [17], 29 µM (active). The AC50 is 33.9 µM (active) in test [18] and 35.5 µM (active) in test [19].

Turning to `CCCCCCC(C)(C)C(=O)O`, the call in test [1] and in test [2] was inactive.

As for `Cc1cccc2c1ccc1ccccc12`, the AC50 in test [1] was 22.6 µM (active); in test [4], 5.56 µM (active); in test [7] it was 20 µM (active). Moreover, the call in test [2], in [3], in [5], in test [6], in test [8] and in test [9] was inactive. Further, the call in test [10], in [11], in test [12], in test [13], in [14] and in [20] was inactive. Besides, the outcome in test [15], in [16], in test [17], in [18] and in test [19] was inactive.

On to `COCC1CCC(CO)CC1` (stereo not given), for which, in test [1], the outcome was inactive.

Consider `CCCCN(C)C`, for which, in [1], the compound was classed as inactive.

Consider `CCOC(C)=O`, for which the AC50 in test [1] was 26.6 µM (active). The call in test [1], in test [2] and in test [10] was inactive.

With `CC1=CC(=O)c2ccccc2C1=O`, the compound was called inactive in test [1] and in [2].

Regarding `Cc1ccccc1C(OCCN(C)C)c1ccccc1` (stereo not given), the compound was classed as inactive in test [1].

Turning to `FC(F)(F)N1C(F)(F)C(F)(F)OC(F)(F)C1(F)F`, the compound was called inactive in test [1] and in [2].

Turning to `O=C(O)CCC(F)(F)C(F)(F)C(F)(F)C(F)(F)C(F)(F)C(F)(F)F`, the values for the AC50 in test [1] and in test [12] were 51.1 µM (active) and 7.99 µM (active), respectively. The compound was classed as inactive in [2], in [3], in test [4], in test [5], in test [6] and in test [7]. In addition, the outcome in test [8], in test [9], in test [10], in test [11], in test [12] and in test [14] was inactive. Further, the outcome in [15], in test [16], in [17], in [18] and in [19] was inactive.
